Source: PubChem BioAssay
PNC inhibitor = blocks assembly of the perinucleolar compartment. PC3M PTB-GFP, PNC prevalence imaging, 16 h; stronger effect = lower value. activity change (PNC), negative = inhibition, % at 10 µM. 140,000 tested, 3.1% active;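 active = readout at or below -70, meaning at least 70% loss of cells showing the perinucleolar compartment, a nuclear body marking cancer cells; inconclusive = readout between -30 and a set limit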;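 note: plate controls were DMSO wells for no effect and camptothecin positive control wells for full effect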
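Compounds are pinned in duplicate onto adhered PC3M cells stably expressing GFP-tagged PTB and incubated 16 h at 37 C. Cells are then fixed, nuclei stained with Hoechst, and PNC-positive cells counted.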
ALDH1A1 inh = inhibitors of human aldehyde dehydrogenase 1A1; P00352; Purified ALDH1A1, NADH fluorescence, propionaldehyde substrate; Potency, µM (titrated, usually from 75.3 µM), for the others: top-dose activity, negative = inhibition, actives largely listed as inhibitors; 220,000 tested, 7.3% active; AID 1030;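 note: potency is the fitted concentration of half-maximal effect; plate controls were no enzyme wells and a reference inhibitor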
Target sequence (P00352 whole entry, looked up): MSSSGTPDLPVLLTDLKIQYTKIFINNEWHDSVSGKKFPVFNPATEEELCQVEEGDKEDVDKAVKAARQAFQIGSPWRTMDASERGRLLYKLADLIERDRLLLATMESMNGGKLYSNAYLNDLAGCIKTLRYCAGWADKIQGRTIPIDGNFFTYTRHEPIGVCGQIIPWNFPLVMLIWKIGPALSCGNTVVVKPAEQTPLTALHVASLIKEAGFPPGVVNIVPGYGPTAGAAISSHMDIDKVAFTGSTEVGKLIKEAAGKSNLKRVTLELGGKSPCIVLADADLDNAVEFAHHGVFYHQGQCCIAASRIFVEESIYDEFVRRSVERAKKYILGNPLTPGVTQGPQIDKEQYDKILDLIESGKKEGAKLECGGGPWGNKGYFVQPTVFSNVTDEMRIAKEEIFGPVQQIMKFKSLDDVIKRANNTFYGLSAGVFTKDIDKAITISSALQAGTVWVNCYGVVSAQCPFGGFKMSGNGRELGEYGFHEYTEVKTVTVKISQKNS
HPGD block = inhibitors of human 15-hydroxyprostaglandin dehydrogenase (HPGD); purified HPGD, NADH fluorescence kinetic, PGE2 substrate; 150,000 tested, 4.3% active; Potency, µM, without a hit: at the top dose activity change, negative = inhibition, most hits filed as inhibitors; AID 894; note: potency is the fitted concentration of half-maximal effect
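20 nM HPGD preincubated 15 min at room temperature with compound in 50 mM Tris-HCl pH 8, 0.01% Tween 20. Started with 1 mM NAD+ and 30 uM prostaglandin E2; NADH fluorescence (360/450 nm) read 5 times over 30-s intervals, last minus first.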
* marks the source's active call; other numbers are inactive results; u = inconclusive; x = not tested or not shown; [ ] = another dose, or the depositor's remark. Most compounds without a hit are left out; they make up all but 11% or so of the library. Unless noted, calls come from the whole dose curve; as a rule, active = well fitted inhibition curve with a large enough effect (not every such curve was filed as active); inconclusive = small, poorly fitted or top-dose-only effect, or another doubt; inactive = no such curve, though single readings can be large or run the other way. Unless noted, % is set by controls: 0 for no effect and ±100 for the full control effect.

SMILES	PNC inhibitor	ALDH1A1 inh	HPGD block
Cc1ccc(N2C(=O)C3C4C=CC(CNC(=S)Nc5ccc(F)cc5)(O4)C3C2=O)cc1 (stereo not given)	-80*	0.4µM*	18µM*
C/C(Cn1nc([N+](=O)[O-])cc1C)=N\NC(=O)COc1ccccc1[N+](=O)[O-]	u	14µM*	-8%
CCOc1ccc(-n2c(Cc3cc(=O)[nH]c(=O)[nH]3)nnc2SCC(N)=O)cc1	-84*	-1%	-6%
CSc1ccccc1C(=O)Nc1cccc(N(C)S(C)(=O)=O)c1	u	u	-2%
CSC1=C(C#N)C(c2ccccc2Cl)C(C(=O)c2cccs2)C(O)(C(F)(F)F)N1 (stereo not given)	u	-8%	2%
CC1CCCN(c2ccc(C(=O)Nc3ccc4c(c3)OCO4)cc2[N+](=O)[O-])C1 (stereo not given)	u	u	-11%
COc1ccc(NC(=O)c2cc(SC)ccc2Cl)cc1	5	-6%	-5%
COCCCNC(=O)CCCn1c(=O)c2ccccc2n(Cc2cccc([N+](=O)[O-])c2)c1=O	x	11%	x
CCc1ccccc1N(C(C)=O)c1nc(CN=C=S)cs1	x	-6%	x
O=C1c2ccccc2-c2nnc(-c3ccc(O)cc3)cc21	x	14%	x
CCOc1ccccc1C(=O)Nc1ccccc1C(N)=O	-10	0%	-14%
CCOc1cc(C(=O)NC(=S)Nn2cnnc2)cc(OCC)c1OCC	x	11µM*	x
COc1cccc(CC(=O)Nc2nccs2)c1	u	-10%	-16%
O=C(Oc1coc(CSc2ncccn2)cc1=O)c1cccs1	x	7%	x
Cc1cc(NC(=O)CSc2nnc(Cc3ccccc3)n2C)no1	u	2%	-15%
CCOC(=O)C1CCC(CN(Cc2ccccc2)S(=O)(=O)c2ccc([N+](=O)[O-])cc2)CC1 (stereo not given)	-27	-3%	-8%
O=c1[nH]c2cc(Cl)c(Cl)cc2[nH]c1=O	x	-7%	u
CCCC(=O)Nc1ccc(C(=O)NNC(=O)c2ccco2)cc1	59	-4%	-9%
Cn1cccc1/C=N/n1c(-c2ccc(Cl)cc2)n[nH]c1=S	5	11%	4µM*
CN(C)CCNC(=O)Nc1ccc(F)cc1F	x	13%	x
CCOc1cc(C(=O)Nn2cnnc2)cc(OCC)c1OCC	x	7%	x
CNCC(=O)NCC(=O)N[C@@H](Cc1ccccc1)C(=O)N[C@@H](CC(C)C)C(=O)O	x	-4%	x
O=C(COc1ncnc2sccc12)NC1CCS(=O)(=O)C1 (stereo not given)	x	1%	x
COc1ccc(C(c2nnnn2CC2CCCO2)N2CCN(c3ccc(F)cc3)CC2)cc1 (stereo not given)	-86*	-6%	-13%
O=C1OC(c2ccccc2)=C/C1=C/N1CCOCC1	-20	7.9µM*	-19%
SMILES	PNC inhibitor	ALDH1A1 inh	HPGD block
CCOC(=O)C1=C(N)OC2=C(C(=O)CCC2)C1c1ccco1 (stereo not given)	-25	-8%	-8%
CCOC(=O)c1[nH]c(CSc2nnc(-c3ccncc3)n2CCOC)c(C(=O)OCC)c1C	u	5%	-3%
CC1=NN(c2ccccc2)C(=O)/C1=C\c1c(C)[nH]n(-c2ccccc2)c1=O	20	-2%	-16%
COCCNC(=O)/C(C#N)=C/c1c(N2CC(C)OC(C)C2)nc2ccccn2c1=O (stereo not given)	-30	u	-29%
CCCOC(=O)c1c(N)sc2c1CCC2	-18	28µM*	-20%
NC(=O)CCCCn1ccc(NC(N)=NCC(F)(F)F)n1	x	1%	-12%
O=[N+]([O-])c1cccc(/C=N/n2c(-c3cccnc3)n[nH]c2=S)c1	20	10µM*	20µM*
CCc1cc2c(nc1CC)CCN(CC/C(C)=N/O[C@@H]1O[C@H](COC(C)=O)[C@H](OC(C)=O)[C@H](OC(C)=O)[C@H]1OC(C)=O)C2	x	17%[13.5 µM]	x
CS(=O)(=O)N1CCC(C(=O)NCc2ccc(F)cc2)CC1	x	3%	x
COc1ccccc1CNC(=O)c1ccc(OCC2CCCO2)cc1 (stereo not given)	-14	1%	-12%
COc1ccc(-c2cc(C(F)(F)F)n3nc(C(=O)O)cc3n2)cc1OC	29	-4%	-15%
COC(=O)C1=C(C)NC(=S)NC1c1ccc(-c2ccccc2C(=O)OC)o1 (stereo not given)	x	16µM*	x
CCCCN(CC)C(=O)CSc1nc2c(sc(=S)n2-c2ccc(OCC)cc2)c(=O)[nH]1	x	0%	x
COC(=O)C1CCN(S(=O)(=O)Cc2ccccc2)CC1	31	u	22µM*
Cc1ccc(NC(=O)CN2CCCCCC2)cc1[N+](=O)[O-]	x	8%	x
CC1(O)CC2C(CC1O)C2(C)C (stereo not given)	x	3%	-8%
Cc1cc(-c2ccccc2)n(-c2ccc(C(=O)NC(C)C)cc2)n1	-7	-2%	-8%
CCOC(=O)c1c(NC(=O)c2c(-c3ccccc3)noc2C)sc(C)c1-c1ccccc1	-103*	u	u
CC1(C)CC(=O)C(C=Nc2ccc(C(=O)c3ccccc3)cc2N=CC2=C(O)CC(C)(C)CC2=O)=C(O)C1	x	10µM*	x
Cc1ccccc1NC(=O)Cc1ccccc1	u	9%	u
CCc1c(C)sc(NC(=O)c2ccco2)c1C(=O)N1CCCCC1	7	25µM*	-4%
Cc1ccc(CN2CCN(CC(=O)NC(C)CCc3ccccc3)C2=O)cc1 (stereo not given)	u	u	-13%
Cc1nc(NCC2CCCO2)c2nnn(Cc3ccccc3Cl)c2n1 (stereo not given)	-12	-15%	-8%
CC1(C)CC(=O)C=C(NC2CCCCCCC2)C1	-27	1%	-11%
Cc1sc2nc(COC(=O)c3cccc(S(=O)(=O)N(C)c4ccccc4)c3)[nH]c(=O)c2c1C	x	-4%	x
SMILES	PNC inhibitor	ALDH1A1 inh	HPGD block
O=C(O)/C=C/C(=O)c1ccc(O)cc1	x	14µM*	x
COC(=O)CN(C)C1CC(=O)N(c2ccc(Cl)cc2)C1=O (stereo not given)	14	3.2µM*	-22%
C=CCN(C(=O)C1=NN(C2CCS(=O)(=O)C2)C(=O)CC1)c1nc(-c2ccc([N+](=O)[O-])cc2)cs1 (stereo not given)	x	-11%	x
CCCN(CCC)C(=O)c1ccccc1C(=O)N(CCC)CCC	u	2%	-2%
Brc1ccc(-c2nnc(-c3ccccc3Br)o2)cc1	20	u	u
Cc1ccc(N(CCC#N)C(=O)CSc2ccc3c(c2)OCCO3)cc1	-1	u	-11%
N#CC(C(=O)c1ccccc1)=C1SCCS1	x	14µM*	x
Nc1nc(CN2CCN(Cc3ccc4c(c3)OCO4)CC2)nc(Nc2ccccc2)n1	-129*	-13%	-7%
COc1cccc(OC)c1C(=O)NNC(=O)c1cccc(COc2ccc3c(c2)CCC3)c1	23	20µM*	-6%
COc1ccc(C)cc1NC(=S)NC12CN3CN(CN(C3)C1)C2	x	-3%	x
N[C@@H]1CCN(O)C1=O	x	0%	-2%
CC(C)(C)OC(=O)NCCc1nnc(SCC(=O)c2ccc(Cl)cc2)o1	u	13µM*	-15%
CCOCC(=O)Nc1nc2ccccc2s1	-14	22µM*	-3%
O=C(Nc1ccc(Cl)cn1)c1cc2ccccc2o1	u	-6%	-19%
O=C(CSc1nnc(CCc2ccccc2)n1-c1ccc(Cl)cc1)NCc1ccccc1	-17	u	-5%
COCCOC(=O)c1c(NC(=O)CN2CCCc3ccccc32)sc(C(N)=O)c1C	u	-2%	x
CN(C)S(=O)(=O)c1ccc(C(=O)OCC(=O)Nc2ccccc2OC(F)F)cc1	27	-7%	0%
COc1cccc(N/C(SCc2ccccc2C)=C(/C#N)C(=O)NCc2cccs2)c1	-22	-3%	-15%
COc1ccc(Oc2ncc3ncc(=O)n(Cc4cccc(OC)c4)c3n2)cc1	x	-5%	18µM*
O=C(NC(=S)Nc1cc(Cl)ccc1O)c1cccc(Br)c1	x	9.5µM*	x
